# According to PubChem BioAssay AID1159580 (chemical genetic matrix, 2015):
# The campaign covered roughly 5,500 compounds. About 2,000 (36%) were called active. Not shown: some 18% with an inconclusive outcome. Some of the results follow. Unmarked numbers belong to inactive results. Cut-off read from the data, not from the text of the source: active = normalized growth mostly below about 0.91 (no sharp cut-off); inconclusive = no clear call, values can overlap the other calls; inactive = mostly above about 0.92.
# Test: chemical genetic growth profiling, strain panel (AID 1159580);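 note: tested at 20 µM; growth read once vehicle control cultures reached saturation at 30 °C; 1 = growth at the plate median or of vehicle wells; lower values mean less growth of the strain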
# Settings: growth OD
smiles,measurement,setting,value
CC(=O)O[C@]1(C(C)=O)CCC2C3C[C@H](C)C4=CC(=O)CC[C@]4(C)C3CC[C@@]21C (stereo partly drawn),normalized growth,"S. cerevisiae deletion strains, locus YJR075W, strain HOC1, hits give low values",0.99
same,normalized growth,"S. cerevisiae deletion strains, locus YKL009W, strain mrt4, hits give low values",0.973
same,normalized growth,"S. cerevisiae deletion strains, locus YKL068W, hits give low values",0.971
same,normalized growth,"S. cerevisiae deletion strains, locus YKL085W, strain MDH1 (second series), hits give low values",0.977
same,normalized growth,"S. cerevisiae deletion strains, locus YKL085W, strain MDH1, hits give low values",0.977
same,normalized growth,"S. cerevisiae deletion strains, locus YKL160W, strain elf1, hits give low values",0.911
same,normalized growth,"S. cerevisiae deletion strains, locus YKL190W, strain CNB1, hits give low values",0.989
same,normalized growth,"S. cerevisiae deletion strains, locus YKR001C, strain vps1, hits give low values",0.956
same,normalized growth,"S. cerevisiae deletion strains, locus YKR026C, strain gcn3, hits give low values",0.981
same,normalized growth,"S. cerevisiae deletion strains, locus YKR091W, strain srl3, hits give low values",0.959
same,normalized growth,"S. cerevisiae deletion strains, locus YLL001W, strain dnm1, hits give low values",0.894 (active)
same,normalized growth,"S. cerevisiae deletion strains, locus YLL026W, hits give low values",0.976
same,normalized growth,"S. cerevisiae deletion strains, locus YLL041C, strain sdh2, hits give low values",0.968
same,normalized growth,"S. cerevisiae deletion strains, locus YLR027C, strain aat2, hits give low values",0.976
same,normalized growth,"S. cerevisiae deletion strains, locus YLR039C, strain RIC1, hits give low values",1.05
same,normalized growth,"S. cerevisiae deletion strains, locus YLR058C, strain SHM2, hits give low values",0.979
same,normalized growth,"S. cerevisiae deletion strains, locus YLR102C, strain apc9, hits give low values",0.989
same,normalized growth,"S. cerevisiae deletion strains, locus YLR113W, strain HOG1, hits give low values",0.965
same,normalized growth,"S. cerevisiae deletion strains, locus YLR221C, strain rsa3, hits give low values",0.9 (active)
same,normalized growth,"S. cerevisiae deletion strains, locus YLR258W, strain gsy2, hits give low values",0.949
same,normalized growth,"S. cerevisiae deletion strains, locus YLR262C, strain YPT6 (second series), hits give low values",0.815 (active)
same,normalized growth,"S. cerevisiae deletion strains, locus YLR262C, strain YPT6, hits give low values",0.957
same,normalized growth,"S. cerevisiae deletion strains, locus YLR268W, strain sec22, hits give low values",0.977
same,normalized growth,"S. cerevisiae deletion strains, locus YLR320W, strain mms22, hits give low values",0.875 (active)
same,normalized growth,"S. cerevisiae deletion strains, locus YLR330W, strain CHS5, hits give low values",0.988
same,normalized growth,"S. cerevisiae deletion strains, locus YLR342W, strain FKS1 (second series), hits give low values",0.984
same,normalized growth,"S. cerevisiae deletion strains, locus YLR342W, strain FKS1, hits give low values",0.948
same,normalized growth,"S. cerevisiae deletion strains, locus YLR357W, strain rsc2, hits give low values",0.939
same,normalized growth,"S. cerevisiae deletion strains, locus YLR370C, strain arc18, hits give low values",0.925
same,normalized growth,"S. cerevisiae deletion strains, locus YLR371W, strain rom2, hits give low values",0.985
same,normalized growth,"S. cerevisiae deletion strains, locus YLR384C, strain iki3, hits give low values",0.977
same,normalized growth,"S. cerevisiae deletion strains, locus YLR418C, strain cdc73, hits give low values",0.829 (active)
same,normalized growth,"S. cerevisiae deletion strains, locus YML016C, strain PPZ1, hits give low values",0.996
same,normalized growth,"S. cerevisiae deletion strains, locus YML032C, strain rad52, hits give low values",0.984
same,normalized growth,"S. cerevisiae deletion strains, locus YML120C, strain ndi1, hits give low values",0.916
same,normalized growth,"S. cerevisiae deletion strains, locus YML124C, strain tub3, hits give low values",0.986
same,normalized growth,"S. cerevisiae deletion strains, locus YMR058W, strain fet3, hits give low values",0.968
same,normalized growth,"S. cerevisiae deletion strains, locus YMR078C, strain ctf18, hits give low values",0.97
same,normalized growth,"S. cerevisiae deletion strains, locus YMR125W, strain sto1, hits give low values",0.947
same,normalized growth,"S. cerevisiae deletion strains, locus YMR129W, hits give low values",0.972
same,normalized growth,"S. cerevisiae deletion strains, locus YMR205C, strain PFK2, hits give low values",0.906
same,normalized growth,"S. cerevisiae deletion strains, locus YMR223W, strain ubp8, hits give low values",0.917
same,normalized growth,"S. cerevisiae deletion strains, locus YMR231W, strain pep5, hits give low values",0.978
same,normalized growth,"S. cerevisiae deletion strains, locus YMR263W, strain SAP30, hits give low values",0.989
same,normalized growth,"S. cerevisiae deletion strains, locus YMR307W, strain GAS1, hits give low values",0.992
same,normalized growth,"S. cerevisiae deletion strains, locus YNL067W, strain RPL9B, hits give low values",0.993
same,normalized growth,"S. cerevisiae deletion strains, locus YNL071W, strain lat1, hits give low values",0.876 (active)
same,normalized growth,"S. cerevisiae deletion strains, locus YNL153C, strain GIM3, hits give low values",0.983
same,normalized growth,"S. cerevisiae deletion strains, locus YNL183C, strain NPR1, hits give low values",0.951
same,normalized growth,"S. cerevisiae deletion strains, locus YNL209W, strain ssb2, hits give low values",0.958
same,normalized growth,"S. cerevisiae deletion strains, locus YNL233W, strain BNI4, hits give low values",0.989
same,normalized growth,"S. cerevisiae deletion strains, locus YNL248C, strain rpa49, hits give low values",0.955
same,normalized growth,"S. cerevisiae deletion strains, locus YNL250W, strain rad50, hits give low values",0.986
same,normalized growth,"S. cerevisiae deletion strains, locus YNL271C, strain bni1, hits give low values",0.969
same,normalized growth,"S. cerevisiae deletion strains, locus YNL298W, strain CLA4, hits give low values",0.953
same,normalized growth,"S. cerevisiae deletion strains, locus YNL307C, strain MCK1, hits give low values",0.914
same,normalized growth,"S. cerevisiae deletion strains, locus YNL322C, strain KRE1 (second series), hits give low values",0.962
same,normalized growth,"S. cerevisiae deletion strains, locus YNR049C, strain mso1, hits give low values",0.974
same,normalized growth,"S. cerevisiae deletion strains, locus YNR052C, strain pop2, hits give low values",0.994
same,normalized growth,"S. cerevisiae deletion strains, locus YOL012C, strain htz1",1.07
same,normalized growth,"S. cerevisiae deletion strains, locus YOL147C, strain pex11, hits give low values",0.983
same,normalized growth,"S. cerevisiae deletion strains, locus YOR001W, strain rrp6, hits give low values",1.01
same,normalized growth,"S. cerevisiae deletion strains, locus YOR061W, strain CKA2, hits give low values",0.987
same,normalized growth,"S. cerevisiae deletion strains, locus YOR069W, strain VPS5, hits give low values",0.984
same,normalized growth,"S. cerevisiae deletion strains, locus YOR070C, strain gyp1, hits give low values",0.967
same,normalized growth,"S. cerevisiae deletion strains, locus YOR080W, strain dia2, hits give low values",0.97
same,normalized growth,"S. cerevisiae deletion strains, locus YOR083W, strain WHI5, hits give low values",0.927
same,normalized growth,"S. cerevisiae deletion strains, locus YOR106W, strain vam3, hits give low values",0.95
same,normalized growth,"S. cerevisiae deletion strains, locus YOR136W, strain idh2, hits give low values",1
same,normalized growth,"S. cerevisiae deletion strains, locus YOR144C, strain elg1, hits give low values",0.997
same,normalized growth,"S. cerevisiae deletion strains, locus YOR184W, strain ser1, hits give low values",0.875
same,normalized growth,"S. cerevisiae deletion strains, locus YOR231W, strain MKK1, hits give low values",0.998
same,normalized growth,"S. cerevisiae deletion strains, locus YOR265W, strain rbl2, hits give low values",0.986
same,normalized growth,"S. cerevisiae deletion strains, locus YOR270C, strain vph1, hits give low values",0.867
same,normalized growth,"S. cerevisiae deletion strains, locus YOR290C, strain snf2, hits give low values",0.873
same,normalized growth,"S. cerevisiae deletion strains, locus YOR316C, strain cot1, hits give low values",0.986
same,normalized growth,"S. cerevisiae deletion strains, locus YPL051W, strain arl3, hits give low values",0.937
same,normalized growth,"S. cerevisiae deletion strains, locus YPL055C, strain LGE1, hits give low values",0.963
same,normalized growth,"S. cerevisiae deletion strains, locus YPL078C, strain atp4, hits give low values",0.939
same,normalized growth,"S. cerevisiae deletion strains, locus YPL106C, strain sse1, hits give low values",0.991
same,normalized growth,"S. cerevisiae deletion strains, locus YPL240C, strain hsp82, hits give low values",0.967
same,normalized growth,"S. cerevisiae deletion strains, locus YPL256C, strain CLN2, hits give low values",1
same,normalized growth,"S. cerevisiae deletion strains, locus YPR119W, strain clb2, hits give low values",0.986
same,normalized growth,"S. cerevisiae deletion strains, locus YPR141C, strain kar3, hits give low values",0.954
same,normalized growth,"S. cerevisiae deletion strains, locus YPR163C, strain tif3, hits give low values",0.982
same,normalized growth,"S. cerevisiae deletion strains, locus YPR167C, strain met16, hits give low values",0.982
same,normalized growth,"S. cerevisiae deletion strains, strain wtn01, hits give low values",0.955
same,normalized growth,"S. cerevisiae strains, strain wild type, hits give low values",0.991
